Bioassay records as filed in PubChem.
EBNA-1 inh = EBNA-1 DNA-binding inhibitors, primary screen, biochemical, fluorescence polarization; inhibition, % at 14.8 µM; actives 0.34% (n = 300,000); in the data active means inhibition above about 28%
PP5 primary = PP5 phosphatase inhibitors, primary screen, biochemical, fluorescence. purified PP5c, OMFP substrate fluorescence. actives 0.18% (n = 320,000). inhibition, % at 6.7 µM. Serine/threonine-protein phosphatase 5 (Homo sapiens), P53041;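 active means inhibition above the campaign's mean inhibition across all tested compounds plus 3 SD, cut at about 9.5% in these data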
Target sequence (P53041 whole entry, looked up): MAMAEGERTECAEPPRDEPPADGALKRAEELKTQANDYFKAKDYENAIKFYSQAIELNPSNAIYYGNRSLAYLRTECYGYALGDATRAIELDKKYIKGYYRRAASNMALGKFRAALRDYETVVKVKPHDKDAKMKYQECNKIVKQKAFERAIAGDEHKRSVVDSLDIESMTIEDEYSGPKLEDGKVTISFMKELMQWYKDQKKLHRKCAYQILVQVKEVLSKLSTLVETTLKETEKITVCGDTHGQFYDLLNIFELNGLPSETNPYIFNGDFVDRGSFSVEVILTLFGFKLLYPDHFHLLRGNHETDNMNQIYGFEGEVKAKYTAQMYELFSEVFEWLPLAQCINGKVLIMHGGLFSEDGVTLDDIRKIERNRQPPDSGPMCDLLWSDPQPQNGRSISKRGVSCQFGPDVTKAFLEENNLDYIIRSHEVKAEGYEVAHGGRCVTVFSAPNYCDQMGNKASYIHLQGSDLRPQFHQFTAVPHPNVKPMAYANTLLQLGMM
ZTA counter = blocks Epstein-Barr virus ZTA, an EBNA-1 counter-screen. P03206. ZTA-DNA binding, fluorescence polarization. inhibition, % at 11 µM. actives 0.15% (n = 320,000); in the data active means inhibition above about 33%
bovine MsrA act = bovine MsrA enzyme activators, primary screen, biochemical, absorbance, HTS; purified bovine MsrA, absorbance read-out; activation, % at 10.6 µM; actives 0.3% (n = 360,000); in the data active means activation above about 7.5%
MsrA inhibitor = bovine MsrA enzyme inhibitors, primary screen, biochemical, absorbance, HTS; Methionine sulfoxide reductase A (Bos taurus); purified bovine MsrA, absorbance read-out; inhibition, % at 15.5 µM; actives 0.75% (n = 360,000); AID 651718, 2012
PP1 inh = PP1-alpha phosphatase inhibitors, primary screen, counter-screen for PP5 inhibitor project, biochemical, fluorescence, OMFP substrate, single point; Serine/threonine-protein phosphatase PP1-alpha catalytic subunit (Homo sapiens), P62136; purified PP1alpha; inhibition, % at 6.7 µM; actives 0.9% (n = 320,000); AID 2235, 2010;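 active means inhibition above the mean inhibition of all tested compounds plus 3 SD, computed separately for each screening campaign, cut at about 15% in these data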
MsrA conf = bovine MsrA inhibitors, retest, confirmation, biochemical, absorbance, HTS; inhibition, % at 15.5 µM; AID 651822, 2012; actives 41% (n = 2,300); purified bovine MsrA, absorbance read-out; shares compounds with MsrA inhibitor;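 further: coupled to thioredoxin reductase with NADPH and selenocystamine and DMSO as substrate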
Numbers stand for hits; n = inactive; x = no result given. Hits are enriched below; roughly 2.3% of the tested compounds scored in any of these assays. Unless noted, no stated cut-off is given here; in the data, active means inhibition above about 4.5%; inactive means the rest.

SMILES | EBNA-1 inh | PP5 primary | ZTA counter | bovine MsrA act | MsrA inhibitor | PP1 inh | MsrA conf
O=c1c2c3c(sc2nc(NCCO)n1CCc1ccccc1)CCCCC3 | n | n | n | n | n | n | x
COC(=O)c1nc(-c2ccc(C)cc2)oc1N(C)C | n | n | n | n | 4.8 | n | n
Cc1ccccc1NC(=O)CCCN1C(=O)C2CC=CCC2C1=O (configuration not stated) | n | n | n | n | n | n | x
CC1=C(C(=O)N(C(C)C)C(C)C)CC(CC(=O)NCc2cccs2)C(=O)N1CCC1=CCCCC1 (configuration not stated) | x | x | x | n | n | x | x
COCCN(Cc1ccccc1)C(=O)c1c(C)nn(-c2ccccc2)c1C | n | n | n | n | n | n | x
CN(C)CCNC(=O)c1coc(=O)c(Br)c1 | n | n | n | n | n | n | x
O=C(O)c1cc(-c2ccccc2Cl)n(-c2ccc(F)cc2)n1 | n | n | n | n | n | n | x
Cc1ccc(-n2nc(C(=O)O)cc2-c2ccccc2Cl)cc1 | n | n | n | n | n | n | x
Nc1cc(=O)[nH]c(SCC(=O)N2CCCc3ccccc32)n1 | n | n | n | n | n | n | x
COc1cccc2cc3c(=O)oc4ccccc4c3nc12 | n | n | n | n | 18.5 | n | 13.4
CN(Cc1cnn(C)c1)Cc1nc(COc2ccccc2)no1 | n | n | n | n | n | n | x
CC1CCN(C2=NC(=O)/C(=C/c3cccc(O)c3)S2)CC1 | n | n | n | n | 4.7 | n | n
O=C(NCCOc1ccccc1)C1CCC(=O)N(CCCN2CCOCC2)C1 (configuration not stated) | n | n | n | n | n | n | x
Cc1nnc(N/N=C\c2ccc(-c3cccc(C(=O)O)c3)o2)n1N | n | n | n | n | 5.0 | n | 6.0
Cc1cc([N+](=O)[O-])nn1CC(=O)N1c2ccccc2CC1C (configuration not stated) | n | n | n | n | n | n | x
COc1ccc(/C=C2\SC(N3CCCCC3)=NC2=O)cc1 | n | n | n | n | 5.9 | n | 4.7
COc1ccc(C(=O)COc2ccc(C(C)=O)cc2OC)cc1OC | x | x | x | n | n | x | x
COc1cccc(/C=N/NC(=O)c2c(-c3ccccc3)noc2C)c1O | n | n | n | n | n | n | x
CN(C)C(=O)COc1ccc2cc(-c3ccccc3)c(=O)oc2c1 | n | n | n | n | 4.7 | n | n
Cc1ccc(/C=N/n2c(C3CCCCC3)n[nH]c2=S)cc1 | n | n | n | n | 7.8 | n | n
C=CCNc1nc(NCCNC(C)=O)c2sc(-c3ccccc3)cc2n1 | x | x | x | n | 4.7 | x | n
CCC(=O)Nc1ccc(C(=O)N/N=C/c2c(C)[nH]c3ccccc23)cc1 | n | n | n | n | 6.5 | n | 4.9
CCCC(=O)Nc1cccc(-c2nc3ccccc3c(=O)o2)c1 | n | n | n | n | n | n | x
CCCC[C@@H]1C=C(C(=O)O)[C@H](c2ccc(Br)cc2)N1S(=O)(=O)c1ccc(C)cc1 | x | x | x | n | n | x | x
Cc1ccc(C(=O)C2=C(O)C(=O)N(CCCN(C)C)C23C(=O)N(C)c2ccccc23)o1 (configuration not stated) | n | n | n | n | 5.6 | n | 6.4
SMILES | EBNA-1 inh | PP5 primary | ZTA counter | bovine MsrA act | MsrA inhibitor | PP1 inh | MsrA conf
COc1ccc(Cl)cc1NC(=O)NCC1CCN(Cc2cc(C)ccc2C)CC1 | n | n | n | n | n | n | x
COc1cc(/C=N/Nc2nc3ccccc3[nH]c2=O)ccc1O | n | n | n | n | n | n | x
COCc1nnc(NC(=O)c2ccc(S(=O)(=O)N3CCOCC3)cc2)o1 | n | n | n | n | n | n | x
O=C1C(=O)N(CCCN2CCOCC2)C(c2ccc([N+](=O)[O-])cc2)/C1=C(/O)c1ccc2c(c1)OCO2 (configuration not stated) | n | n | n | n | 5.7 | n | n
COc1ccc(-c2csc3nc(C)n(-n4cccc4)c(=O)c23)cc1 | n | n | n | n | 8.6 | n | n
COC(=O)COc1ccc(/C=C2/NC(=O)N(CC(=O)OC)C2=O)cc1 | n | n | n | n | 5.5 | n | 5.4
